# Assay results reported in the supplement of paper PMC3342239.
# Structures can show the parent of a compound that is named as a salt.
# System: Saccharomyces cerevisiae
# Assay: fraction of cells in G1 phase (DNA content, flow cytometry); higher = more cells with unreplicated DNA (G1 delay)
# Details: temperature: 30 C; YPD; JTY2953 pdr5 snq2 (sensitized); drug added to: cultures diluted from stationary phase; 6-7 h
# Method in brief: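 Library drugs were added to S. cerevisiae in YPD at 30°C, with fixation after 6–7 h for sensitized JTY2953 diluted 1∶200 from overnight and given a final 20 µg/ml, 6 h for dividing JTY2953, and 4.33 h for BY4741. Ethanol-fixed cells stained with SYTOX Green were read by flow cytometry, 10,000 events each. The G1 fraction is the ratio of the Dean-Jett-Fox G1 peak area to the G1 plus G2/M areas.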
row,SMILES,fraction of cells in G1 phase
1,CN(CCOc1ccc(CC2SC(=O)NC2=O)cc1)c1ccccn1 (configuration not stated) [Rosiglitazone maleate] (42.2386 µM),0.574
2,CC1=C(C)C(=O)C(CCCCC#CCCCC#CCO)=C(C)C1=O [Docebenone] (61.2671 µM),0.552
3,Cc1ccc(-c2ncc(Cl)cc2-c2ccc(S(C)(=O)=O)cc2)cn1 [Etoricoxib] (55.7337 µM),0.511
4,NC(CO)C(=O)NNCc1ccc(O)c(O)c1O (configuration not stated) [Benserazide HCl] (77.7459 µM),0.514
5,NC[C@H]1O[C@H](O[C@H]2[C@H](O)[C@@H](O[C@H]3O[C@H](CO)[C@@H](O)[C@H](N)[C@H]3O)[C@H](N)C[C@@H]2N)[C@H](N)C[C@@H]1O [Tobramycin (free base)] (42.7786 µM),0.469
6,CCOC(=O)C1=C(C)NC(C)=C(C(=O)OCC)C1c1ccccc1/C=C/C(=O)OC(C)(C)C [Lacidipine] (43.9024 µM),0.516
7,COc1c(C)c2c(c(O)c1C/C=C(\C)CCC(=O)OCCN1CCOCC1)C(=O)OC2 [Mycophenolate mofetil] (46.1355 µM),0.513
8,COc1cc(Cc2cnc(N)nc2N)cc(OC)c1OC [Trimethoprim] (68.8884 µM),0.486
9,O=C(O)c1cc(/N=N/c2ccc(S(=O)(=O)Nc3ccccn3)cc2)ccc1O [Sulfasalazine] (50.2008 µM),0.517
10,C[C@@](Cc1ccc(O)c(O)c1)(NN)C(=O)O [Carbidopa] (88.404 µM),0.482
11,CC(=O)Nc1ccc(CC(=O)O)cc1 [Actarit] (103.52 µM),0.521
12,NC[C@H]1CC[C@H](C(=O)O)CC1 [Tranexamic acid] (127.226 µM),0.504
13,CN(C)/N=N/c1[nH]cnc1C(N)=O [Dacarbazine] (109.778 µM),0.47
14,CN1[C@@H](CC(=O)c2ccccc2)CCC[C@H]1C[C@H](O)c1ccccc1 [Lobeline] (59.2652 µM),0.525
15,CCCCC[C@H](O)/C=C/[C@H]1[C@H](O)CC(=O)[C@@H]1C/C=C\CCCC(=O)O [Dinoprostone] (56.7416 µM),0.487
16,N[C@@H](Cc1ccc(O)c(O)c1)C(=O)O [Levodopa] (101.424 µM),0.487
17,CC(C)NCC(O)COc1ccc(CC(N)=O)cc1 (configuration not stated) [Atenolol] (75.0911 µM),0.454
18,N=C(N)NC(=N)N1CCOCC1 [Moroxydine HCl] (96.3092 µM),0.496
19,NS(=O)(=O)c1cc2c(cc1Cl)NC(C(Cl)Cl)NS2(=O)=O (configuration not stated) [Trichloromethiazide] (52.5406 µM),0.494

row,SMILES,fraction of cells in G1 phase
1,Nc1c2c(nc3ccccc13)CCCC2O (configuration not stated) [Hydroxytacrine maleate] (93.3405 µM),0.513
2,CCn1cc(C(=O)O)c(=O)c2cc(F)c(N3CCN(C)CC3)cc21 [Pefloxacine mesylate] (59.9942 µM),0.465
3,CC1CNc2c(cccc2S(=O)(=O)N[C@@H](CCCNC(=N)N)C(=O)N2CC[C@@H](C)C[C@@H]2C(=O)O)C1 (some centres not stated) [Argatroban] (39.3202 µM),0.487
4,CC(=O)CCCCn1c(=O)c2c(ncn2C)n(C)c1=O [Pentoxifylline] (71.8614 µM),0.487
5,C[C@@H](O[C@H]1OCCN(Cc2n[nH]c(=O)[nH]2)[C@H]1c1ccc(F)cc1)c1cc(C(F)(F)F)cc(C(F)(F)F)c1 [Aprepitant] (37.4225 µM),0.493
6,CCC[C@@H]1C[C@@H](C(=O)N[C@@H]([C@H]2O[C@H](SC)[C@H](O)[C@@H](O)[C@H]2O)[C@@H](C)O)N(C)C1 [Lincomycin] (49.195 µM),0.539
7,Cc1nc2c([nH]1)c(=O)n(C)c(=O)n2Cc1ccco1 [Furafylline] (76.8479 µM),0.463
8,CC(=O)O[C@@]12CO[C@@H]1C[C@H](O)[C@@]1(C)C(=O)[C@H](O)C3=C(C)[C@@H](OC(=O)[C@H](O)[C@@H](NC(=O)OC(C)(C)C)c4ccccc4)C[C@@](O)([C@@H](OC(=O)c4ccccc4)[C@H]21)C3(C)C [Docetaxil] (24.7555 µM),0.507
9,CC(=O)NC[C@H]1CN(c2ccc(N3CCOCC3)c(F)c2)C(=O)O1 [Linezolid] (59.2849 µM),0.526
10,O=c1[nH]cnc2c1ncn2[C@H]1CC[C@@H](CO)O1 [Didanosine] (84.6625 µM),0.514
11,CC(C)OC(=O)C(C)(C)Oc1ccc(C(=O)c2ccc(Cl)cc2)cc1 [Fenofibrate] (55.4261 µM),0.497
12,CO[C@H]1/C=C/O[C@@]2(C)Oc3c(C)c(O)c4c(O)c(cc(O)c4c3C2=O)NC(=O)/C(C)=C\C=C\[C@H](C)[C@H](O)[C@@H](C)[C@@H](O)[C@@H](C)[C@H](OC(C)=O)[C@@H]1C [Rifamycin sv] (28.7035 µM),0.477
13,CCCCc1nc(Cl)c(CO)n1Cc1ccc(-c2ccccc2-c2nnn[nH]2)cc1 [Losartan potassium] (43.3825 µM),0.487
14,CCN1CCC[C@H]1CNC(=O)c1cc(S(N)(=O)=O)ccc1OC [Sulpiride s (-)] (58.5768 µM),0.482
15,CN(C)CCCC1(c2ccc(F)cc2)OCc2cc(C#N)ccc21 (configuration not stated) [Citalopram] (61.652 µM),0.454
16,CCN1CCCC1CNC(=O)c1cc(S(=O)(=O)CC)c(N)cc1OC (configuration not stated) [Amisulpride] (54.1272 µM),0.471
17,NC[C@@H]1O[C@H](O[C@H]2[C@@H](O)[C@H](O[C@@H]3[C@@H](O)[C@H](N)C[C@H](N)[C@H]3O[C@H]3O[C@H](CN)[C@@H](O)[C@H](O)[C@H]3N)O[C@@H]2CO)[C@H](N)[C@@H](O)[C@@H]1O [Neomycin sulfate] (32.5386 µM),0.495
18,COc1ccc2c(c1)c(CC(=O)O)c(C)n2C(=O)c1ccc(Cl)cc1 [Indomethacin] (55.8977 µM),0.519
